Experimental findings from PubChem BioAssay AID449743 (Southern Research Specialized Biocontainment Screening …, 2010) are described below.

Results with a measured potency or affinity are listed apart. Calls of active or inactive are those of the source. No rule for the calls is given here.

The assay is described as follows: PhoP regulon inhibitors in Salmonella Typhi, late-stage follow-up, GFP fluorescence, round 4, purified and synthesized compounds (AID 449743). To be noted: Salmonella Typhi PhoP-promoter GFP reporter, 4 h; series mostly up to 150 µM.
Take `S=C(NCc1ccc(Cl)cc1)Nc1ccccc1I`: the molecule was classed as inactive.

With `S=C(NCc1ccc(Cl)cc1)Nc1ccccn1`, the call was inactive.

For the molecule `N#Cc1ccc(CN2CCCN(C(=O)Nc3ccc(Cl)cc3)C2)cc1`, the call was inactive.

As to `O=C(NC1CCCCC1)N1CCCN(Cc2ccccc2F)C1`, the molecule was called inactive.

On to `S=C(NCc1ccc(Cl)cc1)Nc1ccccc1Br`, for which the call was inactive.

`O=C(Nc1ccc(Cl)cc1)N1CCCN(Cc2cccc(Br)c2)C1`: the result was inactive.

As for `S=C(NCc1ccc(Cl)cc1)NC1CCCCC1`, the call was inactive.

For the molecule `S=C(NCc1ccc(Cl)cc1)NN1CCOCC1`, the molecule was called inactive.

On to `CN1CCN(C(=S)NCc2ccc(Cl)cc2)CC1`, for which the result was inactive.

In the case of `Cc1ccccc1NC(=O)N1CCCN(Cc2ccccc2F)C1`, the molecule was classed as inactive.

`S=C(NCc1ccc(Cl)cc1)Nc1ccc(I)cc1`: the call was inactive.

`S=C(NCc1ccccc1)NCc1ccc(Cl)cc1`: the molecule was called inactive.

Consider `S=C(NCc1ccc(Cl)cc1)NC1CCOCC1`, for which the outcome was inactive.

For `FC(F)(F)c1ccccc1NC(=S)NCc1ccc(Cl)cc1`, the call was inactive.

Turning to `S=C(NCc1ccc(Cl)cc1)Nc1cccc(Br)c1`, the molecule was called inactive.

Consider `S=C(NCc1ccc(Cl)cc1)Nc1ccncn1`, for which the molecule was classed as inactive.

With `O=C(Nc1ccc(Cl)cc1)N1CCN(Cc2ccccc2F)C1`, the outcome was inactive.

With `FC(F)(F)c1ccc(NC(=S)NCc2ccc(Cl)cc2)cc1`, the outcome was inactive.

On to `O=C(Nc1ccc(Cl)cc1)N1CCCN(Cc2cccc(F)c2)C1`, for which the molecule was called inactive.
